From PubChem BioAssay
Records with an inconclusive call do not appear. The source made the active and inactive calls. Cut-off not given; nearly all actives show AC50 up to about 30 µM.

Assay: growth inhibition of DIPG glioma cells, dose response, cell-based, SU-DIPG-IV, MIPE4.0, CellTiter-Glo, qHTS (AID 1347063);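 further: compound exposure lasted 48 hours before the viability readout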
Conditions: SU-DIPG-IV viability, CellTiter-Glo ATP luminescence

Question: Which outcome does the source give for `C[C@]12CCC3c4ccc(O)cc4CCC3C1CCC2=O` (some centres undefined) here?
Answer: The outcome was “inactive”.

Question: With `COC(=O)/C=C/C(=O)OC` as the compound, how does the AC50 read?
Answer: The AC50 was 0.935 µM (active).

Question: For `C=CC[C@@H]1/C=C(\C)C[C@H](C)C[C@H](OC)[C@H]2O[C@@](O)(C(=O)C(=O)N3CCCC[C@H]3C(=O)O[C@H](/C(C)=C/[C@@H]3CC[C@@H](O)[C@H](OC)C3)[C@H](C)[C@@H](O)CC1=O)[C@H](C)C[C@@H]2OC`, which AC50 is on record?
Answer: The AC50 was 1.18 µM (active).

Question: Which outcome does the source give for `O=c1ccn([C@@H]2O[C@H](CO)[C@@H](O)[C@H]2O)c(=O)[nH]1` here?
Answer: The outcome was “inactive”.

Question: Which outcome does the source give for `N#C[C@@H]1C[C@@H]2C[C@@H]2N1C(=O)[C@@H](N)C12CC3CC(CC(O)(C3)C1)C2` here?
Answer: Its outcome is “inactive”.

Question: For `Cc1coc2c1C(=O)C(=O)c1c-2ccc2c1CCCC2(C)C`, which AC50 is on record?
Answer: Its AC50 is 3.32 µM (active).

Question: With `OC(c1cc(C(F)(F)F)nc2c(C(F)(F)F)cccc12)C1CCCCN1` (centres undefined) as the compound, how does the AC50 read?
Answer: Its AC50 is 26.4 µM (active).

Question: With `C[C@H]1COC2=C1C(=O)C(=O)c1c2ccc2c1CCCC2(C)C` as the compound, how does the AC50 read?
Answer: The AC50 was 13.2 µM (active).

Question: With `CCCCS(=N)(=O)CCC(N)C(=O)O` (centres undefined) as the compound, how does the outcome read?
Answer: The outcome was “inactive”.

Question: With `CC[C@@]1(O)C(=O)OCc2c1cc1n(c2=O)Cc2cc3cc(O)ccc3nc2-1` as the compound, how does the AC50 read?
Answer: Its AC50 is 0.0833 µM (active).

Question: For `Oc1cc2c(cc1O)C1c3ccc(O)c(O)c3OCC1(O)C2` (centres undefined), which outcome is on record?
Answer: The outcome was “inactive”.

Question: For `CC1=C(C(=O)O)N2C(=O)[C@@H](NC(=O)C(N)c3ccccc3)[C@H]2SC1` (some centres undefined), which outcome is on record?
Answer: Its outcome is “inactive”.

Question: For `CC(C)C(C)/C=C/C(C)C1CCC2C3=CC=C4CC(O)CCC4(C)C3CCC21C` (centres undefined), which outcome is on record?
Answer: The outcome was “inactive”.

Question: Which outcome does the source give for `CC1CC2C3CCC4=CC(=O)C=C[C@]4(C)[C@@]3(F)[C@@H](O)C[C@]2(C)[C@@]1(O)C(=O)CO` (some centres undefined) here?
Answer: The outcome was “inactive”.
